“And” between values parts separate entries of the source, which are not always exact repeats. Equal values may be shown once. Inconclusive results are not listed. The source made the active and inactive calls. Calls come from the whole dose curve; as a rule, active = well fitted curve in the direction sought with a large enough effect; inconclusive = small, poorly fitted or top-dose-only effect, or another doubt; inactive = no such curve, though single readings can be large; an effect the other way counts as inactive or inconclusive.
Potency is the fitted concentration of half-maximal effect.

The first experiment is described as follows: qHTS of pediatric cancer cell lines to identify multiple opportunities for drug repurposing: Primary screen for LAN-5 cells (AID 1347100).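 For activity change, negative = cytotoxic: plate controls were DMSO neutral control for no effect and bortezomib positive control for full effect.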 Particulars: LAN-5 neuroblastoma viability, CellTiter-Glo luminescence, 48 h; series mostly up to 46 µM; activity change, negative = cytotoxic: at the top concentration. In outline:
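Cells (500-1,000/well) in growth media were settled 5 h at 37 degrees C, then given compounds for 48 h. Viability was read as CellTiter-Glo luminescence. Primary runs used MIPE at 11 points (0.78 nM-46 µM) and NPC at 8 points (0.59 nM-46 µM); follow-ups used 11 points.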
For `NN=C(N)N`, the “activity change, negative = cytotoxic” value is 12.2% (inactive).
In the case of `CN1CCN(C(=O)O[C@H]2c3nccnc3C(=O)N2c2ccc(Cl)cn2)CC1`, the Potency result was “inactive”.
On to `CC1NCCOC1c1ccccc1` (stereo not given), for which the “activity change, negative = cytotoxic” value was 9.1% (inactive).
`CC(C)=CC1C(C(=O)OCc2cccc(Oc3ccccc3)c2)C1(C)C` (stereo not given): the “activity change, negative = cytotoxic” value was 14.5% (inactive).
As to `NCCc1cc(O)c(O)cc1O`, the “activity change, negative = cytotoxic” value was -11.9% (inactive).
In the case of `CCN(CC)C(=O)N[C@@H]1C=C2c3cccc4[nH]cc(c34)C[C@@H]2N(C)C1`, the “activity change, negative = cytotoxic” value was -16.3% (inactive).
As for `CCCC(C)(COC(N)=O)COC(=O)NC(C)C` (stereo not given), the Potency result is “inactive”.
Turning to `O=[N+]([O-])c1cc([As](=O)(O)O)ccc1O`, the “activity change, negative = cytotoxic” value was 20.2% (inactive).
Regarding `COc1ccc(C(=O)c2c(C)n(CCN3CCOCC3)c3ccccc23)cc1`, the Potency entry was “inactive”.
As for `CCC(C(N)=O)N1CCCC1=O` (stereo not given), the “activity change, negative = cytotoxic” value is 11.5% (inactive).
As to `C=C1CC[C@@]2(O)[C@H]3Cc4ccc(O)c5c4[C@@]2(CCN3CC2CC2)[C@H]1O5`, the “activity change, negative = cytotoxic” value is 22.7% (inactive).
Regarding `Nc1ccncc1`, the “activity change, negative = cytotoxic” value was 12.7% (inactive).
Consider `CC(C)NCC(O)c1ccccc1Cl` (stereo not given), for which the “activity change, negative = cytotoxic” value was 1.39% (inactive).
As for `CCCN1CCC[C@@H]2Cc3nc(N)ncc3C[C@H]21`, the “activity change, negative = cytotoxic” value is 11.7% (inactive).
Take `N[C@@H](Cc1ccc(N(CCCl)CCCl)cc1)C(=O)O`: the Potency is 5.96 µM (active) and 3.72 µM (active).
As for `CCCN1CCC[C@@H]2Cc3[nH]ncc3C[C@H]21`, the “activity change, negative = cytotoxic” value was -2.32% (inactive).
Same read-out and setting: for `CC(=O)[C@H]1CC[C@H]2[C@@H]3CC[C@H]4C[C@](C)(O)CC[C@]4(C)[C@H]3CC[C@]12C` the value was -17.1% (inactive); for `N[C@@H](Cc1ccc(Oc2cc(I)c(O)c(I)c2)c(I)c1)C(=O)O`, -8.69% (inactive); for `Clc1cccc(N2CCNCC2)c1`, 5.6% (inactive).
For the compound `C#CCN(C)[C@H](C)Cc1ccccc1`, the Potency entry was “inactive”.
Turning to `CC(C)(C)NCC(O)c1cc(Cl)c(N)c(Cl)c1` (stereo not given), the “activity change, negative = cytotoxic” value was 11.4% (inactive).
For `CC[C@@H](CO)NC(=O)[C@@H]1C=C2c3cccc4[nH]cc(c34)C[C@H]2N(C)C1`, the “activity change, negative = cytotoxic” value was -10.7% (inactive).
Still for that read-out and setting: to `NP(N)(=O)NC(=O)c1ccc(F)cc1` belongs 19.4% (inactive); to `CCN(CC)CCOC(=O)C(O)(c1ccccc1)c1ccccc1`, 11.4% (inactive).
Regarding `Cc1cccc(C)c1NC(=O)CN1CCCC1=O`, the Potency entry was “inactive”.
Regarding `CN1C(=S)CN=C(c2ccccc2)c2cc(Cl)ccc21`, the “activity change, negative = cytotoxic” value is -6.67% (inactive).
Regarding `N[C@@H]1C[C@H]1c1ccccc1`, the “activity change, negative = cytotoxic” value is -16.8% (inactive).
With `CC[N+](CC)(CC)CC`, the “activity change, negative = cytotoxic” value is -5.51% (inactive).
Regarding `Fc1ccc(C(OCCN2CCN(CCCc3ccccc3)CC2)c2ccc(F)cc2)cc1`, the Potency was 16.6 µM (active) and 8.41 µM (active).
With `CCCC1CCCCN1` (stereo not given), the “activity change, negative = cytotoxic” value was 4.63% (inactive).
Still for that read-out and setting: for `C#CCOC(C(=O)OCCN(C)C)(c1ccccc1)c1ccccc1` the value was 11.6% (inactive).
As to `CN(C)CCc1ccc(O)cc1`, the Potency entry is “inactive”.
For the compound `CCN(C(C)=O)c1cccc(-c2ccnc3c(C#N)cnn23)c1`, the “activity change, negative = cytotoxic” value is 11.7% (inactive).
For the compound `CC(=O)Nc1cc([As](=O)(O)O)ccc1O`, the “activity change, negative = cytotoxic” value is 24.1% (inactive).
`NCC1(CC(=O)O)CCCCC1`: the Potency result is “inactive”.

A further experiment can be described thus: qHTS of pediatric cancer cell lines to identify multiple opportunities for drug repurposing: Primary screen for BT-12 cells (AID 1347101).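 For activity change, negative = cytotoxic: plate controls were DMSO for no effect and bortezomib positive control for full effect.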 Note: nearly all actives have a fitted effect of over 25% in size. To be noted: BT-12 viability, CellTiter-Glo luminescence, 48 h; series mostly up to 57.3 µM; activity change, negative = cytotoxic: at the top concentration. A digest of the protocol:
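Cells (500-1,000/well) rested 5 h, then received compounds for 48 h; metabolically active cells were measured by CellTiter-Glo luminescence. Final concentrations spanned up to 46 µM (MIPE, 11-point) or 0.59 nM-46 µM (NPC, 8-point) in primary screens, 11-point in follow-ups.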
A general note: Quantitative high-throughput screening tests each substance at several concentrations.
Consider `NN=C(N)N`, for which the “activity change, negative = cytotoxic” value is 10.7% (inactive).
For `CN1CCN(C(=O)O[C@H]2c3nccnc3C(=O)N2c2ccc(Cl)cn2)CC1`, the Potency entry was “inactive”.
As for `CC1NCCOC1c1ccccc1` (stereo not given), the “activity change, negative = cytotoxic” value was 0.693% (inactive).
As for `CC(C)=CC1C(C(=O)OCc2cccc(Oc3ccccc3)c2)C1(C)C` (stereo not given), the “activity change, negative = cytotoxic” value was -4.08% (inactive).
Still for that read-out and setting: for `NCCc1cc(O)c(O)cc1O` the value was -5.61% (inactive).
Consider `CCN(CC)C(=O)N[C@@H]1C=C2c3cccc4[nH]cc(c34)C[C@@H]2N(C)C1`, for which the “activity change, negative = cytotoxic” value is 3.59% (inactive).
As for `CCCC(C)(COC(N)=O)COC(=O)NC(C)C` (stereo not given), the Potency result was “inactive”.
In the case of `O=[N+]([O-])c1cc([As](=O)(O)O)ccc1O`, the “activity change, negative = cytotoxic” value was 4.88% (inactive).
On the same count and under the same terms, for `COc1ccc(C(=O)c2c(C)n(CCN3CCOCC3)c3ccccc23)cc1` the value was 9.18% (inactive); for `CCC(C(N)=O)N1CCCC1=O` (stereo not given), 9.5% (inactive).
Take `C=C1CC[C@@]2(O)[C@H]3Cc4ccc(O)c5c4[C@@]2(CCN3CC2CC2)[C@H]1O5`: the “activity change, negative = cytotoxic” value is 1.22% (inactive).
Take `Nc1ccncc1`: the “activity change, negative = cytotoxic” value is 7.84% (inactive).
As for `CC(C)NCC(O)c1ccccc1Cl` (stereo not given), the “activity change, negative = cytotoxic” value is 13% (inactive).
Still for that read-out and setting: for `CCCN1CCC[C@@H]2Cc3nc(N)ncc3C[C@H]21` the value was 10.9% (inactive); for `CCCN1CCC[C@@H]2Cc3[nH]ncc3C[C@H]21`, 6.06% (inactive).
On to `CC(=O)[C@H]1CC[C@H]2[C@@H]3CC[C@H]4C[C@](C)(O)CC[C@]4(C)[C@H]3CC[C@]12C`, for which the “activity change, negative = cytotoxic” value is 1.23% (inactive).
As to `Oc1cc(Cl)ccc1Oc1ccc(Cl)cc1Cl`, the Potency is 20.5 µM (active).
`N[C@@H](Cc1ccc(Oc2cc(I)c(O)c(I)c2)c(I)c1)C(=O)O`: the “activity change, negative = cytotoxic” value was 2% (inactive).
On to `Clc1cccc(N2CCNCC2)c1`, for which the “activity change, negative = cytotoxic” value was -0.129% (inactive).
`C#CCN(C)[C@H](C)Cc1ccccc1`: the Potency result is “inactive”.
Consider `CC(C)(C)NCC(O)c1cc(Cl)c(N)c(Cl)c1` (stereo not given), for which the “activity change, negative = cytotoxic” value is 12% (inactive).
Take `CC[C@@H](CO)NC(=O)[C@@H]1C=C2c3cccc4[nH]cc(c34)C[C@H]2N(C)C1`: the “activity change, negative = cytotoxic” value is -4.26% (inactive).
On the same count and under the same terms, to `NP(N)(=O)NC(=O)c1ccc(F)cc1` belongs 1.62% (inactive).
Regarding `CCN(CC)CCOC(=O)C(O)(c1ccccc1)c1ccccc1`, the “activity change, negative = cytotoxic” value was 11.9% (inactive).
Consider `Cc1cccc(C)c1NC(=O)CN1CCCC1=O`, for which the Potency result was “inactive”.
For `CN1C(=S)CN=C(c2ccccc2)c2cc(Cl)ccc21`, the “activity change, negative = cytotoxic” value was -8.3% (inactive).
As to `N[C@@H]1C[C@H]1c1ccccc1`, the “activity change, negative = cytotoxic” value is 6.42% (inactive).
Still for that read-out and setting: to `CC[N+](CC)(CC)CC` belongs 4.09% (inactive).
With `Fc1ccc(C(OCCN2CCN(CCCc3ccccc3)CC2)c2ccc(F)cc2)cc1`, the Potency was 21.7 µM (active) and 24.6 µM (active).
For `CCCC1CCCCN1` (stereo not given), the “activity change, negative = cytotoxic” value is 0.181% (inactive).
With `C#CCOC(C(=O)OCCN(C)C)(c1ccccc1)c1ccccc1`, the “activity change, negative = cytotoxic” value was 5.8% (inactive).
As to `CN(C)CCc1ccc(O)cc1`, the Potency result is “inactive”.
On to `CCN(C(C)=O)c1cccc(-c2ccnc3c(C#N)cnn23)c1`, for which the “activity change, negative = cytotoxic” value was -16.2% (inactive).
Regarding `CC(=O)Nc1cc([As](=O)(O)O)ccc1O`, the “activity change, negative = cytotoxic” value is 22.5% (inactive).
With `NCC1(CC(=O)O)CCCCC1`, the Potency result was “inactive”.

The values above are taken from PubChem BioAssay (NCATS).
